The values below come from PubChem BioAssay (NCI).

The panel holds about 83,000 compounds, 20% with a hit somewhere; the sample as a whole holds those more often.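 The test compound was applied at a single concentration to cells in 96-well plates for 48 hours, and percent growth was recorded.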 A number with no mark means an inactive call. Active and inactive are the calls of the source. Rule for the calls: active = growth percent below 10; inactive = the rest.

Holding throughout (test): NCI-60 one-dose screen, 48 h (100 = growth as untreated, 0 = no growth, -100 = all killed)
One test has as its system SK-MEL-2 melanoma. The settings on record: 10 µM unless noted.
The subject of another test is EKVX NSCLC. The settings on record: 10 µM unless noted.
In a further test the test system is SN12C renal. Particulars: 10 µM unless noted.
In another test the test system is UO-31 renal. Particulars: 10 µM unless noted.
A further test deals with TK-10 renal. The settings on record: 10 µM unless noted.
The subject of another test is ACHN renal. The settings on record: 10 µM unless noted.
The test system of the next test is CAKI-1 renal. Particulars: 10 µM unless noted.
A further test concerns A498 renal. The settings on record: 10 µM unless noted.
The next test concerns MOLT-4 leukemia. The settings on record: 10 µM unless noted.
The subject of another test is SR leukemia. The settings on record: 10 µM unless noted.
Another test relates to RPMI-8226 leukemia. The settings on record: 10 µM unless noted.
Another test relates to OVCAR-8 ovarian. The settings on record: 10 µM unless noted.
For another test, the system named is OVCAR-5 ovarian. The settings on record: 10 µM unless noted.
The next test has as its system OVCAR-4 ovarian. The settings on record: 10 µM.
Another test has as its system SK-OV-3 ovarian. The settings on record: 10 µM unless noted.
In the next test the test system is OVCAR-3 ovarian. Particulars: 10 µM unless noted.
The next test concerns HS 578T breast. Particulars: 10 µM unless noted.
Another test relates to NCI/ADR-RES ovarian. Particulars: 10 µM unless noted.
Another test deals with CCRF-CEM leukemia. The settings on record: 10 µM unless noted.
The subject of a further test is IGROV1 ovarian. Particulars: 10 µM unless noted.

For `Nc1ccc(Cl)c([N+](=O)[O-])c1`, the growth in the test with SK-MEL-2 melanoma is 97.4%; in the test with EKVX NSCLC, 92%; in the test on SN12C renal, 105%; with UO-31 renal, 101%; with TK-10 renal, 103%; with ACHN renal it was 87%. Further, the growth was 78.8% in the test with CAKI-1 renal; 89.5% in the test with A498 renal; 106% in the test with MOLT-4 leukemia; 90.1% in the test on SR leukemia; 97.8% in the test with RPMI-8226 leukemia; 101% with OVCAR-8 ovarian. The growth with OVCAR-5 ovarian was 86%; in the test on OVCAR-4 ovarian, 97.4%; in the test on SK-OV-3 ovarian, 108%; in the test with OVCAR-3 ovarian it was 114%; with HS 578T breast, 110%; with NCI/ADR-RES ovarian, 105%.

On to `C=C(C)C1CCC2(C(=O)O)CCC3(C)C(CCC4C5(C)CCC(OC(=O)NCc6ccccc6)C(C)(C)C5CCC43C)C12` (stereo not given), for which the growth with SK-MEL-2 melanoma was 54.6%; in the test on EKVX NSCLC, 29.1%; in the test on SN12C renal, 42.3%; with UO-31 renal, 40.3%; with TK-10 renal, 59.2%; in the test on ACHN renal, 30.3%. The growth is 16.1% with CAKI-1 renal; 36.6% in the test on CCRF-CEM leukemia; 29.4% with MOLT-4 leukemia; 41.7% in the test with SR leukemia; 8.22% (active) in the test with RPMI-8226 leukemia; 45.5% with OVCAR-8 ovarian. In addition, the growth in the test with OVCAR-5 ovarian was 75.6%; in the test on OVCAR-4 ovarian it was 30.7%; in the test on SK-OV-3 ovarian, 68.9%; in the test with OVCAR-3 ovarian it was 19%; in the test on HS 578T breast it was 84.7%; in the test on NCI/ADR-RES ovarian, 44.8%.

Take `O=C(O)c1cn(C2CC2)c2cc(N3CCN(Cc4c(O)ccc5ccccc45)CC3)c(F)cc2c1=O`: the growth with SK-MEL-2 melanoma is 73.8%; in the test with EKVX NSCLC it was 60.4%; with SN12C renal it was 30.3%; in the test on UO-31 renal, 40.1%; in the test with TK-10 renal it was 61.4%; with ACHN renal, 53.9%. Also, the growth in the test on CAKI-1 renal is 4.12% (active); in the test on CCRF-CEM leukemia it was 67.7%; in the test on MOLT-4 leukemia it was 31.6%; in the test on SR leukemia it was 1.76% (active); in the test on RPMI-8226 leukemia, 73.5%; in the test with OVCAR-8 ovarian, 16.8%. In addition, the growth is 40.8% in the test with OVCAR-5 ovarian; 18.2% in the test with OVCAR-4 ovarian; 48.4% in the test on SK-OV-3 ovarian; 32.1% in the test on IGROV1 ovarian; -44.1% (active) in the test with OVCAR-3 ovarian; -6.63% (active) with HS 578T breast.

As for `C=CCc1nc2ccccc2s1`, the growth was 107% in the test on SK-MEL-2 melanoma; 109% in the test with EKVX NSCLC; 110% with SN12C renal; 63.6% in the test on UO-31 renal; 94.3% with TK-10 renal; 101% in the test on ACHN renal. The growth in the test with CAKI-1 renal is 98.3%; in the test with CCRF-CEM leukemia it was 84.1%; in the test on MOLT-4 leukemia, 89.1%; in the test on SR leukemia it was 98.9%; with RPMI-8226 leukemia, 92.4%; in the test on OVCAR-8 ovarian, 98%. The growth was 101% in the test with OVCAR-5 ovarian; 110% with SK-OV-3 ovarian; 74.6% in the test with IGROV1 ovarian; 114% in the test on OVCAR-3 ovarian; 102% in the test with HS 578T breast; 111% with NCI/ADR-RES ovarian.

Regarding `CC[C@@H]1NC(=O)[C@@H]2CCCCN2C(=O)[C@@H]2CCCN2C(=O)[C@@H](NC(=O)[C@H](Cc2cc(F)cc(F)c2)NC(=O)Nc2ccc(C3CC3)cc2F)[C@H](C)OC(=O)[C@@H]2C[C@@H](C)CN2C1=O`, the growth in the test on SK-MEL-2 melanoma is 9.64% (active); with EKVX NSCLC, 20.4%; in the test on SN12C renal it was 12%; in the test with UO-31 renal it was 11.2%; with TK-10 renal, 34%; with ACHN renal, 12.1%. The growth in the test with CAKI-1 renal is 9.54% (active); in the test with CCRF-CEM leukemia, 40.5%; in the test with MOLT-4 leukemia, 17%; in the test with SR leukemia it was 15.1%; in the test with RPMI-8226 leukemia, 12.8%; in the test with OVCAR-8 ovarian it was 13.2%. Further, the growth in the test on OVCAR-5 ovarian was -1.92% (active); in the test on OVCAR-4 ovarian, 7.84% (active); with IGROV1 ovarian it was 28.5%; in the test with OVCAR-3 ovarian, 6.44% (active); in the test on HS 578T breast it was 20.6%; in the test on NCI/ADR-RES ovarian, 14%.

On to `Cc1ccc2c(n1)C(=O)C(Cl)=C(Nc1ccc(N3CCN(C)CC3)cc1)C2=O`, for which the growth in the test with SK-MEL-2 melanoma is 68.4%; in the test with EKVX NSCLC it was -81.8% (active); in the test with SN12C renal it was -88.5% (active); with UO-31 renal, -97.4% (active); with TK-10 renal it was 100%; with ACHN renal, -93.8% (active). Moreover, the growth with CAKI-1 renal is -100% (active); in the test with CCRF-CEM leukemia, -6.24% (active); in the test on MOLT-4 leukemia, -25.6% (active); in the test with SR leukemia, -5.05% (active); in the test with RPMI-8226 leukemia it was -32.6% (active); in the test with OVCAR-8 ovarian, -62.6% (active). For the same compound, the growth in the test with OVCAR-5 ovarian was -7.55% (active); in the test on OVCAR-4 ovarian, -100% (active); in the test on SK-OV-3 ovarian, 89.9%; in the test on IGROV1 ovarian it was -83.5% (active); in the test on OVCAR-3 ovarian, -100% (active); in the test with HS 578T breast it was 58%. In the test with NCI/ADR-RES ovarian, the growth is 27.6%.

In the case of `NC(=S)Cc1ccccc1`, the growth with SK-MEL-2 melanoma is 103%; in the test on EKVX NSCLC, 97.9%; with SN12C renal, 94.7%; in the test with UO-31 renal, 84.4%; in the test on TK-10 renal, 94.3%; with ACHN renal, 98.1%. Moreover, the growth is 73.6% with A498 renal; 105% in the test with CCRF-CEM leukemia; 103% with MOLT-4 leukemia; 97.9% in the test with SR leukemia; 99.2% in the test on RPMI-8226 leukemia; 103% with OVCAR-8 ovarian. For the same compound, the growth is 100% with OVCAR-5 ovarian; 97% with OVCAR-4 ovarian; 103% in the test with SK-OV-3 ovarian; 107% in the test on IGROV1 ovarian; 102% with HS 578T breast; 105% with NCI/ADR-RES ovarian.

With `O=C(O)c1ccccc1C(F)(F)F`, the growth with SK-MEL-2 melanoma was 112%; with EKVX NSCLC, 93.2%; in the test with SN12C renal, 90.9%; in the test with UO-31 renal, 95.3%; in the test on TK-10 renal, 111%; with ACHN renal, 92.6%. Moreover, the growth is 74.5% with A498 renal; 108% in the test on CCRF-CEM leukemia; 97.1% in the test on MOLT-4 leukemia; 92.4% in the test with SR leukemia; 59% in the test with RPMI-8226 leukemia; 105% in the test with OVCAR-8 ovarian. Also, the growth is 97.2% in the test on OVCAR-5 ovarian; 101% in the test on OVCAR-4 ovarian; 93.1% in the test with SK-OV-3 ovarian; 97.9% with OVCAR-3 ovarian; 89.7% in the test on HS 578T breast; 80.8% with NCI/ADR-RES ovarian.
